Reference: PubChem BioAssay

Experiments:
[1] = tested on: Human papillomavirus type 1a protein E7 (residues 44-93); assay: small molecules binding HPV E7 44-93 – biochemical, small-molecule microarray, residues 44-93, 635 nm fluorescence, primary screen (AID 1108); details: fluorescence 635 nm, higher = more signal;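 note: E7 fragment applied at 1 µg/mL in TBST for 1 h at 4 C; score combines spot fluorescence with its signal to noise ratio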
[2] = hepatitis C replication reporter changes, two-sided – Huh7 cells, luciferase reporter, HCV replication inhibitor project, primary screen (AID 1109); details: Huh7 HCV replicon luciferase reporter, 48 h; higher = more signal;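 note: huh7 hepatoma cells harbouring a luciferase neomycin HCV replicon reporter; luciferase luminescence as measure of HCV replicon replication; test concentration not given here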
[3] = biological target: Left-right determination factor 2 (Homo sapiens) (UniProt O00292); assay: small molecules binding LEFTY2 protein – biochemical, small-molecule microarray, 635 nm fluorescence scan, primary screen (AID 1110); details: higher = more signal
[4] = biological target: Calmodulin-1 (Homo sapiens) (UniProt P0DP23); assay: small molecules binding calmodulin-1 with EGTA – biochemical, small-molecule microarray, Cy5-labelled CALM1, profiling panel (AID 1111); details: Cy5-CALM1 binding fluorescence, higher = more signal;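 note: labelled calmodulin applied in Tris saline Tween buffer holding calcium plus EGTA and DTT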
[5] = biological target: Calmodulin-1 (Homo sapiens) (UniProt P0DP23); assay: small molecules binding Ca-loaded calmodulin-1 – biochemical, small-molecule microarray, Cy5-labelled CALM1, plus calcium, artefact control for SMM control-protein annotation, profiling panel (AID 1112); details: Cy5-CALM1 binding fluorescence, higher = more signal;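 note: score merges spot fluorescence with signal to noise from triplicate slides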
[6] = probe aWnt5a binding to arrayed compounds – biochemical, biotinylated probe, 635/667 nm fluorescence, primary screen (AID 1113); details: small-molecule microarray, higher = more signal;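 note: score merges 667 nm fluorescence intensity with signal-to-noise per printed feature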
[7] = probe aShh binding to arrayed compounds – biochemical, biotinylated probe, 635/667 nm fluorescence, primary screen (AID 1114); details: small-molecule microarray, higher = more signal;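 note: probe is biotin-labelled aShh protein from a stem cell growth factor screen; measures binding of labelled protein to compounds printed on the slide; score merges feature fluorescence at 667 nm with signal-to-noise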
[8] = probe aNog binding to arrayed compounds – biochemical, biotinylated probe, 635/667 nm fluorescence, primary screen (AID 1115); details: small-molecule microarray, higher = more signal;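 note: probe is biotinylated aNog protein used at 0.15 µg/mL for 1 h at 4 C; z-score combines 667 nm fluorescence of each spot with its signal to noise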
[9] = biological target: Torsin-1A-interacting protein 1 (Homo sapiens) (UniProt Q5JTV8); assay: compound microarray binding of lysate hLAP1 – cell lysate, small-molecule microarray, COS7 lysate, 635/667 nm fluorescence, primary screen (AID 1116); details: 635 nm fluorescence, higher = more signal
[10] = biological target: Alpha-bungarotoxin (Bungarus multicinctus) (UniProt P60615); assay: compounds binding labelled alpha-BTX control protein – biochemical, small-molecule microarray, Alexa647 label, 635/667 nm fluorescence, artefact control for SMM control protein annotation, profiling panel (AID 1117); details: alpha-BTX-A647 binding fluorescence, higher = more signal
Chain of Alpha-bungarotoxin (Bungarus multicinctus) (P60615 whole entry, looked up): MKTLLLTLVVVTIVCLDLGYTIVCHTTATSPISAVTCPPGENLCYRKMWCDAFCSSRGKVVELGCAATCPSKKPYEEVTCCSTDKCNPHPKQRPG

Chain of Torsin-1A-interacting protein 1 (Homo sapiens) (Q5JTV8 whole entry, looked up): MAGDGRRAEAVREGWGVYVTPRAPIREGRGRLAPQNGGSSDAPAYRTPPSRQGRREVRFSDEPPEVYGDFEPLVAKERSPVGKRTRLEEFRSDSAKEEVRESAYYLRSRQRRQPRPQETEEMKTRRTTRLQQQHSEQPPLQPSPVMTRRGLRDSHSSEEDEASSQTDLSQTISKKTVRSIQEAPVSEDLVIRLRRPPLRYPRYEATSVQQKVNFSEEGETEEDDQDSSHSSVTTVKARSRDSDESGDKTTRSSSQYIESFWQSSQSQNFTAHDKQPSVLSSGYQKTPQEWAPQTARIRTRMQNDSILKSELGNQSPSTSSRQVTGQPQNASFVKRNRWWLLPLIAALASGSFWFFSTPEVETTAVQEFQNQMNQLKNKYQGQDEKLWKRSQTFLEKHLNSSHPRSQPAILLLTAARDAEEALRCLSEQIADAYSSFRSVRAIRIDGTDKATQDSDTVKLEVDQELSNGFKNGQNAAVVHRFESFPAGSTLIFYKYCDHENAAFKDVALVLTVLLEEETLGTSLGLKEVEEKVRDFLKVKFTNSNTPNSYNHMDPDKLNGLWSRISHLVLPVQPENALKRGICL
Chain of Left-right determination factor 2 (Homo sapiens) (O00292 whole entry, looked up): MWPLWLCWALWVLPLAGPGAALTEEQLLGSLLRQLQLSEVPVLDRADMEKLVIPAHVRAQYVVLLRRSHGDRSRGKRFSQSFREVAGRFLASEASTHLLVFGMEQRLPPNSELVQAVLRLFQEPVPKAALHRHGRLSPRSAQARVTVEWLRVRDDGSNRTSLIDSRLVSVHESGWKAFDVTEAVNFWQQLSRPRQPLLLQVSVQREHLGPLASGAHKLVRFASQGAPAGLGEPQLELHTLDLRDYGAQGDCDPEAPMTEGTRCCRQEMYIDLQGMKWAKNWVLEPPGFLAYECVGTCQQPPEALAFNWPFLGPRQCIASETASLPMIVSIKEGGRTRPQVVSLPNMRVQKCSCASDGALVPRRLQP

SMILES | composite z-score [1] | z-score [2] | composite z-score [3] | composite z-score [4] | composite z-score [5] | composite z-score [6] | composite z-score [7] | composite z-score [8] | composite z-score [9] | composite z-score [10]
O=C1O[C@H](c2ccccc2)[C@H](c2ccccc2)N2[C@H]1[C@@H](C(=O)Nc1nc3ccccc3s1)[C@]1(C(=O)Nc3ccc(C#CC4=CCCCC4)cc31)[C@H]2c1ccc(OCCO)cc1 | 0.945 | -1.91 | 0.56 | 1.36 | 0.536 | -0.176 | -0.188 | 1.37 | -0.513 | 2.12
CCN(CC)c1ccc(N2CC=CC34O[C@@H]5/C=C\CCCOC(=O)C5[C@H]3C(=O)N(CCCO)[C@@H]4C2=O)cc1 (stereo not given in full) | 0.941 | -0.597 | -2.09 | -0.629 | 0.479 | -0.197 | 0.14 | -0.0238 | 2.44 | -1.44
COc1ccc(C(=O)Nc2cccc(CN3C(=O)[C@@]4(O[C@@H](CCn5cc([C@H](O)c6ccccc6)nn5)[C@H]([Si](C)(C)c5ccc(OC)cc5)[C@H]4C)c4ccccc43)c2)cc1 | -0.32 | -5.06 | 0.534 | -0.0819 | -0.346 | 0.0279 | -0.262 | -0.205 | 0.485 | 0.935
CN1C(=O)C2C(C1=O)C1C=C(c3ccc(CO)cc3)C2C(C2CC2)N1Cc1sc2ccccc2c1Cl (stereo not given) | 0.946 | -1.58 | 0.545 | 2.06 | 0.398 | 0.0561 | 0.079 | -0.186 | 2.06 | 2.87
C=CC[C@@]1(C(=O)OC)N=C(c2ccc(OCCCO)cc2)O[C@@H]1c1ccccc1CN=[N+]=[N-] | 1.14 | -2.02 | -0.0045 | -0.517 | -0.896 | -0.144 | -0.0553 | -0.24 | 0.798 | 0.389
Cn1c2c(c3ccccc31)C(=O)C1NC2C=CC1(C)C(=O)OCc1ccccc1 (stereo not given) | -0.369 | -0.836 | -1.71 | 0.682 | 1.13 | -0.0887 | 0.123 | 0.771 | 1.38 | 1.92
O=C1OCCC/C=C\[C@H]2OC34C=CCN(CCN5CCOCC5)C(=O)[C@H]3N(CCO)C(=O)[C@@H]4C12 (stereo not given in full) | -0.359 | 0.0112 | -0.416 | -0.0877 | 0.124 | -0.176 | -0.2 | 0 | -0.0137 | -0.938
O=C1C2C=CC(C(O)c3ccc(Br)cc3)N(n3cnnc3)C2C(=O)N1Cc1ccccc1 (stereo not given) | 1.34 | -4.38 | 0.329 | -0.0714 | 0.182 | -0.0236 | -0.0827 | 0.205 | 0.465 | 0.942
O=c1cccc(-c2cccc3ccccc23)o1 | -0.285 | -0.497 | -0.905 | 0.088 | 0.33 | -0.0751 | -0.138 | 1.25 | 0.78 | 0.541
O=C1[C@H]2C=C(Br)[C@H](C[C@@H]2OCCOCCO)[C@@]12CO2 | 0.0617 | -1.85 | 0.348 | -0.2 | -0.341 | -0.0944 | -0.0769 | -0.303 | 0.0452 | 0.554
NC(=O)NCC#Cc1ccc2c(c1)[C@]1(C(=O)N2)[C@H](C(=O)NC[C@H](O)c2ccccc2)[C@H]2C(=O)O[C@H](c3ccccc3)[C@H](c3ccccc3)N2[C@@H]1c1ccccc1OCCO | 1.41 | -1.49 | -0.914 | 0.103 | -0.134 | -0.139 | -0.301 | 0.665 | 0.433 | 3.26
CN(C)CCCC[C@@H]1NC(=O)[C@H]2C[C@@H](C(=O)NCCCCCNC(=O)CS)[C@@H](c3ccc(O)cc3)N2C1=O | -0.781 | 0.579 | -1.34 | -0.0462 | 0.586 | -0.124 | -0.0396 | -0.0793 | 0.172 | 0.808
C=CCCN(CC#C[C@H]1Oc2ccccc2S(=O)(=O)N2CCC[C@@H]12)S(=O)(=O)c1ccc(C)cc1 | 0.328 | -1.92 | 0.148 | -0.498 | -0.863 | -0.0125 | 0.0048 | -0.183 | 0.631 | -0.189
C=CCC(OC(C)=O)[C@@H]1[C@@H](N(Cc2ccc(-c3cccc(C(F)(F)F)c3)o2)C(=O)Cc2ccc(OC)cc2)c2cc(OCCCO)ccc2N1C(=O)Cc1ccc(OC)cc1 (stereo not given in full) | -0.641 | -1.46 | -0.606 | -0.503 | -1.26 | -0.203 | -0.0035 | -0.196 | -0.347 | -0.132
COC(=O)[C@@]1(Cc2ccc(F)cc2)[C@H]2c3cc(C(=O)N(C)C)n(Cc4ccccn4)c3C[C@H]2CN1C(=O)c1ccccc1 | 1.4 | -1.39 | 0.256 | 0.63 | 0.681 | -0.195 | -0.333 | 0.535 | 1.11 | 0.0404
[N-]=[N+]=Nc1ccccc1[C@@H]1OC(c2ccc(OCCCO)cc2)=N[C@]1(CCS(=O)(=O)c1ccccc1)C(=O)O | 1.42 | 0.666 | 0.459 | 1.35 | 0.304 | 0.383 | -0.0146 | -0.0345 | 0.677 | 1.55

SMILES | composite z-score [1] | z-score [2] | composite z-score [3] | composite z-score [4] | composite z-score [5] | composite z-score [6] | composite z-score [7] | composite z-score [8] | composite z-score [9] | composite z-score [10]
COc1ccc([Si](C)(C)[C@H]2[C@H](CCO)O[C@@]3(C(=O)N(Cc4cccc(N5C(=O)c6cccc7cccc5c67)c4)c4ccccc43)[C@@H]2C)cc1 | 1.06 | -4.97 | -0.652 | 1.04 | 0.591 | 0.0618 | 0.0121 | 0.741 | 0.116 | 0.621
COCCCNC(=O)[C@]1(Cc2ccccc2N=[N+]=[N-])N=C(c2ccc(OCCCO)cc2)O[C@@H]1c1ccccc1CN=[N+]=[N-] | 1.45 | -3.09 | 0.331 | 1.5 | 0.813 | 0.0952 | 0.496 | 0.555 | 1.39 | 1.01
C#C[C@H](O[Si](C#CCCCCCC)(C(C)C)C(C)C)c1ccccc1 | 0.228 | 0.242 | -0.234 | -0.302 | -0.351 | -0.131 | -0.341 | 0.167 | -0.0173 | 0.0612
O=C1OCC=C[C@H]2OC34C=CCN(c5ccc6ccccc6c5)C(=O)[C@H]3N(CCO)C(=O)[C@@H]4[C@@H]12 (stereo not given in full) | -0.589 | -0.727 | -1.99 | -0.245 | 0.716 | -0.152 | 0.191 | 0.0721 | -0.831 | -0.74
O=C(NCC(O)CO)[C@@]1(Cc2ccccc2)COC(c2ccc(OCCCO)cc2)=N1 (stereo not given in full) | 0.422 | -0.992 | -0.483 | 0.77 | 1.11 | -0.0704 | -0.283 | -0.134 | 0.561 | -0.363
CC(=O)n1cc(C(O)C2C=CC3C(=O)N(c4ccccc4)C(=O)C3N2Nc2ccc(C#N)cc2)c2ccccc21 (stereo not given) | 1.48 | -0.41 | -0.125 | 0.449 | -0.577 | 0.155 | 0.385 | 1.02 | 0.557 | 0.645
Cc1ccc(S[C@]2(C(=O)NCc3ccccc3)CC(=O)N(Cc3cc(C(F)(F)F)cc(C(F)(F)F)c3)[C@@H]2c2ccc(CO)cc2)cc1 | -0.115 | -0.763 | -0.637 | -0.477 | 0.187 | -0.12 | 0.516 | 0.0538 | -0.712 | -0.302
C=CC[C@@]1(C(=O)NCCN2CCOCC2)N=C(c2ccc(OCCCO)cc2)O[C@@H]1c1ccccc1CN=[N+]=[N-] | 0.947 | -1.74 | -0.325 | 1.42 | 0.555 | -0.154 | 0.0822 | 0.104 | 1.77 | 0.604
COc1ccccc1CN1C(=O)c2ccccc2[C@](Cc2ccccc2I)(C(=O)NCc2ccccc2)[C@@H]1c1ccc(CO)cc1 | 0.0977 | -0.641 | -0.703 | 0.0656 | 0.556 | 0.037 | -0.264 | -0.268 | -0.0999 | 1.05
[N-]=[N+]=NCc1ccccc1[C@@H]1OC(c2ccc(OCCCO)cc2)=N[C@]1(Cc1ccccc1)C(=O)O | 1.38 | -0.297 | -0.252 | 1.14 | 0.518 | -0.0479 | 0.0711 | -0.419 | 0.767 | 0.865
C=CCNC(=O)[C@H]1[C@@H]2C(=O)O[C@@H](c3ccccc3)[C@@H](c3ccccc3)N2[C@@H](c2ccc(O)cc2)[C@]12C(=O)Nc1ccc(C#Cc3ccc(OC)cc3)cc12 | 0.758 | -2.06 | 0.884 | 0.664 | -0.367 | -0.219 | 0.278 | 0.409 | 1.31 | 0.196
C=C(C(=O)CC[C@@H](OC(=O)c1cccnc1)c1ccc(CO)o1)C(C)C | 1.03 | -1.24 | 0.46 | -0.478 | -0.835 | -0.139 | -0.0701 | 0.337 | 1.35 | 0.346
C=C(/C(=C/C[C@@H](OC(C)=O)c1ccc(CO)o1)c1cnc2ccccc2c1)C(C)C | 1.09 | -2.37 | 1.06 | 0.384 | -1.12 | -0.0346 | 0.123 | 0.153 | 1.24 | 0.818
O=C1OCCC=C[C@H]2OC34C=CCN(c5ccc6ccccc6c5)C(=O)[C@H]3N(CCCCCCO)C(=O)[C@@H]4C12 (stereo not given in full) | 0.404 | 0.0919 | -0.431 | -0.611 | -0.321 | -0.176 | -0.0337 | -0.201 | 0.164 | -1.37
COC(=O)[C@@]1(Cc2ccccc2)[C@H]2c3cc(C(=O)N(C)C)n(Cc4ccccc4)c3C[C@H]2CN1C(=O)c1ccccc1 | 0.104 | -1.13 | -0.586 | 0.733 | 0.0453 | 0.3 | 1.63 | 0.837 | 0.706 | 0.273
NC(=O)NCC#Cc1ccc2c(c1)[C@]1(C(=O)N2)[C@H](c2ccc(O)cc2)N2[C@H](c3ccccc3)[C@H](c3ccccc3)OC(=O)[C@H]2[C@@H]1C(=O)N1CCN(c2ncccn2)CC1 | 0.237 | -0.762 | 0.158 | 0.301 | 0.476 | -0.13 | -0.349 | 0.789 | 0.811 | 0.772
